This passage reports Inhibition results from ChEMBL document CHEMBL4513146, “CO-ADD screening of Karazin Kharkiv National University (Ukraine) compounds”.

SMILES strings stand for the structures. Potency and affinity values are given separately.

The test system of the assay is Escherichia coli. The following applies: Concentration 32 ug.mL-1;; ASSAY_TEST Inhibition of Bacterial Growth; detection method Absorption (OD600); MEDIA CAMHB; plate type 384well; NBS; CORNING #3640; time 18 hr.
Broadly, the Inhibition is the drop in the measured response relative to a control, in per cent. Regarding `CCCCc1ccc(NC(=O)CSc2nnc3c4cc(-c5ccc(C)cc5)nn4ccn23)cc1`, the Inhibition is given as 0.28%.
With `CCC(C)NC(=O)CCn1c(=O)c2ccccc2n2c(=O)n(CC(=O)NCc3cccs3)nc12` (stereo not given) the figure was -2.09%; with `Cc1cccc(NC(=O)Cn2nc3c4cc(-c5ccc(Cl)cc5)nn4ccn3c2=O)c1C`, -1.29%; with `Cc1ccc(CNC(=O)CSc2nnc3c4cc(-c5ccc(C)cc5)nn4ccn23)cc1`, 0.59%.
In the case of `CCOc1ccc(NC(=O)Cn2nc3c(SCc4ccc(Cl)cc4)nccn3c2=O)cc1` it was -9.96%; in that of `CCc1nnc2c(S(=O)(=O)N(Cc3cc(F)cc(F)c3)c3ccc(F)cc3)cccn12`, -11.24%; in that of `COc1cccc(Oc2nccn3c(=O)n(CC(=O)Nc4ccc(Br)cc4F)nc23)c1`, -0.07%.
For the compound `CCc1cccc(NC(=O)Cn2nc3ccc(SC(C)(C)C)nn3c2=O)c1`, the Inhibition is reported as -1.32%.
In the case of `O=C(CSc1nc2ccccc2n2cnnc12)N1CCN(c2ccc(F)cc2)CC1` it was 1.79%.
As for `CCC(C)NC(=O)Cn1nc2n(CCC(=O)NC3CCCCC3)c(=O)c3ccccc3n2c1=O` (stereo not given), the Inhibition is listed as -15%.
With `CN(C(=O)Cn1nc2nc(Nc3ccc(F)cc3)ccn2c1=O)c1ccccc1` the figure was -1.66%; with `Cc1cccc(NC(=O)CSc2nnc3ccc(C(=O)Nc4cccc(F)c4)cn23)c1C`, -1.92%.
For the compound `O=C(Cn1nc2ccc(-c3ccc(Cl)cc3)nn2c1=O)Nc1ccccc1`, the Inhibition was -11.42%.
For `CCc1nnc2c(S(=O)(=O)N(Cc3cccc(OC)c3)c3cccc(C)c3)cccn12`, the Inhibition was -1.22%.
With `Cc1ccc(CN(c2ccc3c(c2)OCO3)S(=O)(=O)c2ccc3nnc(C)n3c2)cc1` the figure was -3.16%; with `COc1cccc(-n2ccn3c(SCC(=O)N4CCN(c5ccc(F)cc5)CC4)nnc3c2=O)c1`, -17.03%.
With `CCC(C)NC(=O)CSc1nnc2c(=O)n(Cc3ccc(F)cc3)ccn12` (stereo not given) the figure was -9%.
In the case of `CCc1ccccc1Sc1nccn2c(=O)n(CC(=O)NCc3cccs3)nc12` it was -12.39%; in that of `Cc1ccccc1NC(=O)Cn1nc2c3cc(-c4ccc(Cl)cc4)nn3ccn2c1=O`, 4.06%; in that of `COc1ccccc1N1CCN(C(=O)Cn2nc3ccc(-c4ccc(Cl)cc4)nn3c2=O)CC1`, 0.78%.
`COc1cccc(CSc2nnc3c(=O)n(-c4ccc(Br)cc4)ccn23)c1`: the Inhibition is -1.68%.
In the case of `CCCCOc1ccc(-c2cc3c4nnc(SCC(=O)Nc5ccccc5F)n4ccn3n2)cc1`, the Inhibition was -3.53%.
In the case of `CC(C)c1ccc(NC(=O)Cn2nc3c(N4CCCCC4)nccn3c2=O)cc1` it was -4.05%; in that of `COc1ccccc1-n1ccn2c(SCC(=O)Nc3ccc4c(c3)OCCO4)nnc2c1=O`, -1.11%; in that of `COC(=O)c1ccc(CN(c2cccc(F)c2)S(=O)(=O)c2ccc3nncn3c2)o1`, -3.46%.
In the case of `CCc1ccc(N(Cc2ccccc2)S(=O)(=O)c2cccn3c(CC)nnc23)cc1` it was -0.95%.
For the compound `Cc1ccc(NC(=O)Cn2nc3c(Oc4ccccc4)nccn3c2=O)c(Cl)c1`, the Inhibition was -2.7%.
With `COC(=O)c1cccc(NC(=O)Cn2nc3c(Oc4ccccc4)nccn3c2=O)c1` the figure was -4.6%; with `CCOc1ccc(NC(=O)Cn2nc3c(Sc4cccc(F)c4)nccn3c2=O)cc1`, -8.75%.
With `CC(C)c1nnc2c(=O)n(CC(=O)Nc3cccc(F)c3)c3ccccc3n12` the figure was 3.96%; with `COc1ccc(NC(=O)Cn2nc3c(Sc4ccccc4)nccn3c2=O)cc1`, -3.96%.
Take `COc1ccc(-c2cc3c4nn(CC(=O)Nc5ccc(OC)c(Cl)c5)c(=O)n4ccn3n2)cc1`: the Inhibition is on record as -6.71%.
With `O=c1c2nnc(SCc3ccc(Cl)cc3)n2ccn1-c1ccc(F)cc1` the figure was 2.84%; with `Cc1nnc2c(S(=O)(=O)N(Cc3ccc(F)cc3)c3ccc(Cl)cc3)cccn12`, -5.38%.
With `CSc1ccc(CNC(=O)Cn2nc3c(N4CCN(c5ccccc5)CC4)nccn3c2=O)cc1` the figure was 0.69%; with `COc1cc(Cl)c(C)cc1NC(=O)Cn1nc2ccc(SC(C)(C)C)nn2c1=O`, 3.96%; with `Cc1ccc(CNC(=O)Cn2nc3c(SC4CCCCC4)nccn3c2=O)cc1`, -3.86%.
Take `CCCCOc1ccc(-c2cc3c4nnc(SCC(=O)Nc5cc(C)ccc5C)n4ccn3n2)cc1`: the Inhibition is on record as -10.44%.
In the case of `Cc1ccc(Sc2nccn3c(=O)n(CC(=O)Nc4cccc(Cl)c4)nc23)c(C)c1` it was -3.61%; in that of `COc1ccccc1-n1ccn2c(SCC(=O)NCc3ccc(Cl)cc3)nnc2c1=O`, -3.51%.
